Test results reported in PubChem BioAssay AID1076 (NMMLSC, 2008).
Active and inactive are the calls of the source.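 The calls were made as follows: active = cell event count below 40, meaning activity score above 60 where score is 100 minus count; inactive = the rest.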

Test: LNCaP cell loss by flow event count, confirmation, cytotoxicity control for prostate differentiation activator project, single point (AID 1076);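 also: counts scatter-gated live cells after medium removal discards detached dead cells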
Conditions: flow cytometry event count, 4 d, stronger effect = lower value

Row | SMILES | cell event count (at 100 µM) | cell event count (event count, at 10 µM)
1 | COc1ccccc1N1CCN(c2nc3ccccc3nc2C(C#N)C(=O)OC(C)C)CC1 (stereo not drawn) | 110 (inactive) | 252
2 | CCN(CC)CCCNc1oc(-c2cccc(Cl)c2)nc1C#N | 32 (inactive) | 227
3 | Cc1cc(C)nc(N2CCC(C(=O)Nc3ccc(Oc4ccccc4)cc3)CC2)n1 | 145 (inactive) | 398
4 | CN(C(=O)c1ccccn1)c1nnc(-c2cccnc2)s1 | 168 (inactive) | 240
5 | O=C(NCCCN1CCN(c2cccc(Cl)c2)CC1)C1CCC(=O)N1Cc1ccccc1Cl (stereo not drawn) | 12 (inactive) | 239
6 | Cc1oc(-c2ccccc2F)nc1CN1CCC(C(=O)NC2CC2)CC1 | 363 (inactive) | 496
7 | Cc1noc(C)c1S(=O)(=O)N1CCC(C(=O)NCCN2CCC(C)CC2)CC1 | 300 (inactive) | 188
8 | O=C(NCC1CCCO1)C1CC(c2ccc(Cl)c(Cl)c2)=NO1 (stereo not drawn) | 85 (inactive) | 79
9 | O=c1cc(N2CCN(c3ccc(F)cc3)CC2)[nH]c(=O)n1C1CCCCC1 | 173 (inactive) | 318
10 | O=C(Nc1ccc2oc(Cc3ccc(Cl)cc3)nc2c1)c1cccnc1 | 17 (inactive) | 96
11 | CCn1c(=O)cc(OCC(=O)O)c2ccccc21 | 22 (inactive) | 99.5
12 | O=C(NCCCN1CCN(c2ccc(F)cc2)CC1)c1cccc(N2CCCC2=O)c1 | 206 (inactive) | 263
13 | CCCCOC(=O)Nc1cc(C(=O)OC)ccc1C(=O)OC | 143 (inactive) | 206
14 | COc1ccc(S(=O)(=O)CCC(=O)O)cc1 | 153 (inactive) | 47
15 | CN(CC(O)COc1ccc(OCC(O)CN(C)C2CCCCC2)cc1)C1CCCCC1 (stereo not drawn) | 249 (inactive) | 118
16 | CN(C)CCCN1c2ccccc2CCc2ccc(Cl)cc21 | 43 (inactive) | 74
17 | Cc1nc(NCCNC(=O)c2ccco2)c2c(C)c(C)sc2n1 | 83 (inactive) | 170
18 | Cc1ccc(CNc2nc3ccccc3n3nnnc23)cc1 | 245 (inactive) | 196
19 | CCOc1ccc(C(=O)Nc2ccc(Cl)cn2)cc1Cl | 41 (inactive) | 86
20 | Cc1oc(-c2ccc(Cl)cc2)nc1CN1CCC(C(=O)NCc2ccco2)CC1 | 178 (inactive) | 174

Row | SMILES | cell event count (at 100 µM) | cell event count (event count, at 10 µM)
21 | Cc1ccccc1-c1nc(CN2CCC(C(=O)O)CC2)c(C)o1 | 217 (inactive) | 207
22 | Cc1ccccc1-c1nc(CN2CCC(C(=O)NCCCN3CCOCC3)CC2)c(C)o1 | 38 (inactive) | 126
23 | CCN1CCN(CCNC(=O)C2CCCN(Cc3nc(-c4cccc(Cl)c4)oc3C)C2)CC1 (stereo not drawn) | 14 (inactive) | 141
24 | N=c1c(C(=O)NC2CCCC2)cc2c(=O)n3ccccc3nc2n1C1CCCC1 | 12 (active) | 55
25 | O=C(c1ccc2c(c1)OCCO2)N1CCCCC1 | 65 (inactive) | 81.5
26 | CCOC(=O)c1sc2ncnc(N3CCN(c4ccc(OC)cc4)CC3)c2c1C | 16 (inactive) | 76.5
27 | COc1ccc(-c2noc(CCC(=O)NCCCN3CCC(Cc4ccccc4)CC3)n2)cc1 | 23 (active) | 51
28 | Cc1cc(N2CCC(N(C)C3CCCC3)CC2)nc2cc(O)ccc12 | 26 (inactive) | 196
29 | COc1ccc(CCNC(=O)C2CCCN(Cc3nc(-c4ccccc4C)oc3C)C2)cc1OC (stereo not drawn) | 12 (inactive) | 190
30 | COc1ccc(-c2coc3c(CN4CCCCC4)c(O)c(CN4CCCCC4)c(O)c3c2=O)cc1 | 7 (active) | 63
31 | Cn1nc(-c2ccc(Cl)cc2)c2cc(C(=O)NCCCN3CCCC3)sc21 | 19 (inactive) | 104
32 | COc1ccc(N2CCN(CCCNC(=O)CCCn3c(=O)[nH]c4ccsc4c3=O)CC2)cc1 | 13 (active) | 25.5
33 | O=C(CCn1c(=O)oc2ccccc21)NCCCN1CCN(c2ccc(F)cc2)CC1 | 213 (inactive) | 127
34 | N#C/C(=C\c1ccc(O)c(O)c1)C(=O)NCCCc1ccccc1 | 38 (inactive) | 99
35 | COc1ccc(-c2noc(-c3cc(Cl)ccc3Cl)n2)cc1OC | 77 (inactive) | 110
36 | CCN1CCN(c2ncc(C(=O)Nc3cc(Cl)c(OC)cc3OC)c3ccccc23)CC1 | 41 (inactive) | 301
37 | CCCCC(=O)NCCc1ccc(S(N)(=O)=O)cc1 | 238 (inactive) | 92.5
38 | CCN1CCN(C(=O)C2CCN(Cc3nc(-c4cccc(Cl)c4)oc3C)CC2)CC1 | 12 (inactive) | 192
39 | Cc1ccccc1CN1CCN(CC(=O)NCCCN2CCN(c3ccc(F)cc3)CC2)C1=O | 241 (inactive) | 195
